# From PubChem BioAssay AID1159580 (chemical genetic matrix, 2015)
# Among all 5,500 compounds or so, about 2,000 (36%) were called active. Not shown: some 18% with an inconclusive outcome. The list shows a part of the results. Values without a mark were called inactive. Cut-off read from the data, not from the text of the source: active = normalized growth mostly below about 0.91 (no sharp cut-off); inconclusive = no clear call, values can overlap the other calls; inactive = mostly above about 0.92.
# Assay: chemical genetic growth profiling, strain panel (AID 1159580);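 note: tested at 20 µM; growth read once vehicle control cultures reached saturation at 30 °C; 1 = growth at the plate median or of vehicle wells; lower values mean less growth of the strain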
# Conditions: S. cerevisiae deletion strains, growth OD
compound,measurement,setting,value
O=C(O[C@@H]1Cc2c(O)cc(O)cc2O[C@@H]1c1cc(O)c(O)c(O)c1-c1c([C@H]2Oc3cc(O)cc(O)c3C[C@H]2O)cc(O)c(O)c1O)c1cc(O)c(O)c(O)c1,normalized growth,"locus YAL013W, strain DEP1, stronger effect = lower value",0.0787 (active)
same,normalized growth,"locus YAL021C, strain ccr4, stronger effect = lower value",0.962
same,normalized growth,"locus YAL026C, strain drs2, stronger effect = lower value",0.965
same,normalized growth,"locus YAL030W, strain snc1, stronger effect = lower value",1.01
same,normalized growth,"locus YBL061C, strain skt5, stronger effect = lower value",0.997
same,normalized growth,"locus YBR009C, strain hhf1, stronger effect = lower value",0.979
same,normalized growth,"locus YBR021W, strain FUR4, stronger effect = lower value",1.03
same,normalized growth,"locus YBR023C, strain chs3, stronger effect = lower value",0.936
same,normalized growth,"locus YBR171W, strain sec66, stronger effect = lower value",1.02
same,normalized growth,"locus YBR229C, strain ROT2, stronger effect = lower value",0.387 (active)
same,normalized growth,"locus YBR231C, strain swc5, stronger effect = lower value",0.873 (active)
same,normalized growth,"locus YBR279W, strain paf1, stronger effect = lower value",0.978
same,normalized growth,"locus YCL011C, strain gbp2, stronger effect = lower value",0.988
same,normalized growth,"locus YCL016C, strain dcc1, stronger effect = lower value",0.988
same,normalized growth,"locus YCL029C, strain bik1, stronger effect = lower value",0.643 (active)
same,normalized growth,"locus YCL061C, strain MRC1, stronger effect = lower value",0.993
same,normalized growth,"locus YCL069W, strain vba3, stronger effect = lower value",1.01
same,normalized growth,"locus YCR088W, strain abp1, stronger effect = lower value",1.03
same,normalized growth,"locus YDL005C, strain med2, stronger effect = lower value",1.03
same,normalized growth,"locus YDL035C, strain GPR1, stronger effect = lower value",0.0755 (active)
same,normalized growth,"locus YDL040C, strain nat1, stronger effect = lower value",1
same,normalized growth,"locus YDL074C, strain BRE1, stronger effect = lower value",0.204 (active)
same,normalized growth,"locus YDL101C, strain DUN1, stronger effect = lower value",0.113 (active)
same,normalized growth,"locus YDL134C, strain PPH21, stronger effect = lower value",0.09 (active)
same,normalized growth,"locus YDL185W, strain tfp1, stronger effect = lower value",0.928
same,normalized growth,"locus YDL192W, strain arf1, stronger effect = lower value",0.553 (active)
same,normalized growth,"locus YDR001C, strain nth1, stronger effect = lower value",1.03
same,normalized growth,"locus YDR069C, strain doa4, stronger effect = lower value",0.893 (active)
same,normalized growth,"locus YDR101C, strain arx1, stronger effect = lower value",0.772 (active)
same,normalized growth,"locus YDR137W, strain rgp1, stronger effect = lower value",0.984
same,normalized growth,"locus YDR159W, strain sac3, stronger effect = lower value",1.14 [resistant] (active)
same,normalized growth,"locus YDR162C, strain NBP2, stronger effect = lower value",0.0726 (active)
same,normalized growth,"locus YDR195W, strain ref2",1.07
same,normalized growth,"locus YDR297W, strain sur2, stronger effect = lower value",0.981
same,normalized growth,"locus YDR318W, strain mcm21, stronger effect = lower value",0.61 (active)
same,normalized growth,"locus YDR334W, strain swr1, stronger effect = lower value",0.985
same,normalized growth,"locus YDR335W, strain msn5, stronger effect = lower value",0.979
same,normalized growth,"locus YDR388W, stronger effect = lower value",0.737 (active)
same,normalized growth,"locus YDR392W, strain spt3, stronger effect = lower value",1.02
same,normalized growth,"locus YDR502C, strain sam2, stronger effect = lower value",0.362 (active)
same,normalized growth,"locus YEL003W, strain gim4, stronger effect = lower value",0.968
same,normalized growth,"locus YEL037C, strain rad23, stronger effect = lower value",1
same,normalized growth,"locus YEL061C, strain CIN8 (second series), stronger effect = lower value",1.02
same,normalized growth,"locus YER015W, strain faa2, stronger effect = lower value",0.892 (active)
same,normalized growth,"locus YER016W, strain bim1, stronger effect = lower value",1.01
same,normalized growth,"locus YER110C, stronger effect = lower value",0.992
same,normalized growth,"locus YER111C, strain swi4, stronger effect = lower value",0.963
same,normalized growth,"locus YER155C, strain BEM2 (second series), stronger effect = lower value",1.03
same,normalized growth,"locus YER155C, strain BEM2, stronger effect = lower value",0.523 (active)
same,normalized growth,"locus YER167W, strain BCK2, stronger effect = lower value",0.295 (active)
same,normalized growth,"locus YFR010W, strain ubp6, stronger effect = lower value",0.986
same,normalized growth,"locus YGL078C, strain dbp3, stronger effect = lower value",0.983
same,normalized growth,"locus YGL086W, strain mad1, stronger effect = lower value",0.308 (active)
same,normalized growth,"locus YGL167C, strain pmr1, stronger effect = lower value",1
same,normalized growth,"locus YGL173C, strain kem1, stronger effect = lower value",0.961
same,normalized growth,"locus YGL227W, strain vid30, stronger effect = lower value",1.04
same,normalized growth,"locus YGL240W, strain doc1, stronger effect = lower value",1.09
same,normalized growth,"locus YGL248W, strain PDE1, stronger effect = lower value",0.146 (active)
same,normalized growth,"locus YGL253W, strain hxk2, stronger effect = lower value",1.01
same,normalized growth,"locus YGR078C, strain PAC10, stronger effect = lower value",0.414 (active)
same,normalized growth,"locus YGR135W, strain pre9, stronger effect = lower value",0.429 (active)
same,normalized growth,"locus YGR229C, strain SMI1, stronger effect = lower value",0.0837 (active)
same,normalized growth,"locus YGR252W, strain gcn5, stronger effect = lower value",0.516 (active)
same,normalized growth,"locus YHR013C, strain ard1, stronger effect = lower value",0.937
same,normalized growth,"locus YHR027C, strain rpn1, stronger effect = lower value",0.911 (active)
same,normalized growth,"locus YHR030C, strain SLT2, stronger effect = lower value",0.219 (active)
same,normalized growth,"locus YHR079C, strain IRE1 (second series), stronger effect = lower value",0.626 (active)
same,normalized growth,"locus YHR094C, strain hxt1, stronger effect = lower value",0.888 (active)
same,normalized growth,"locus YHR129C, strain ARP1, stronger effect = lower value",0.205 (active)
same,normalized growth,"locus YHR142W, strain chs7, stronger effect = lower value",0.969
same,normalized growth,"locus YHR200W, strain rpn10, stronger effect = lower value",0.569 (active)
same,normalized growth,"locus YIL066C, strain RNR3, stronger effect = lower value",0.0703 (active)
same,normalized growth,"locus YIL073C, strain SPO22, stronger effect = lower value",0.15 (active)
same,normalized growth,"locus YIL125W, strain kgd1, stronger effect = lower value",1.02
same,normalized growth,"locus YIR030C, strain dcg1, stronger effect = lower value",0.863 (active)
same,normalized growth,"locus YJL092W, strain hpr5, stronger effect = lower value",1.03
same,normalized growth,"locus YJL095W, strain BCK1 (second series), stronger effect = lower value",0.991
same,normalized growth,"locus YJL095W, strain BCK1, stronger effect = lower value",0.107 (active)
same,normalized growth,"locus YJL115W, strain asf1, stronger effect = lower value",1.03
same,normalized growth,"locus YJL129C, strain trk1, stronger effect = lower value",1.06
same,normalized growth,"locus YJL134W, strain LCB3, stronger effect = lower value",0.432 (active)
same,normalized growth,"locus YJL154C, strain vps35, stronger effect = lower value",1.02
same,normalized growth,"locus YJL164C, strain tpk1, stronger effect = lower value",0.941
same,normalized growth,"locus YJL166W, strain qcr8, stronger effect = lower value",0.984
same,normalized growth,"locus YJL168C, strain set2, stronger effect = lower value",0.934
